Bioassay records: PubChem BioAssay, several laboratories
CD11b adhes inh: inhibitors of human CD11b/CD18 binding to fibrinogen; K562 CD11b/CD18 adhesion to fibrinogen, ATPlite luminescence; Mn2+ added to activate the integrin; inhibition, % at 10 µM; P05107+P11215; 0.54% of 93,000 active;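 active means primary inhibition of 50% or more at 10 µM, then 40% or more on retest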
CD11b adhes enh: increases human CD11b/CD18 adhesion to fibrinogen; K562 CD11b/CD18 adhesion to fibrinogen, ATPlite luminescence; activation, % at 10 µM; P05107+P11215; 0.07% of 93,000 active; AID 1499;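 active means 10 µM primary screen giving 50% or more activity, confirmed by 40% or more on retest at that dose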
Cav3 T inh: blocks human Cav3.2 T-type calcium channel | AID 449739 | B-score at 10 µM | 4% of 100,000 active | Cav3.2-expressing cells, Fluo-4 calcium fluorescence FDSS; hits give low values | O95180;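 active means single-dose well whose peak fluorescence ratio is a statistical outlier from its plate by either plate-standardised score or position-corrected B-score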
E coli WT exp: growth inhibitors of E. coli BW25113 wild type | OD600 absorbance | growth inhibition, % at 100 µM | 0.15% of 98,000 active;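 active means growth inhibition above about 50% at one test dose, limit read from the data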;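 further: growth measured after 20 h incubation at 37 °C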
A number is an active result; i = inactive; nt = no result shown. This is one part of a sample in which hits are shown more often than they occur.

SMILES | CD11b adhes inh | CD11b adhes enh | Cav3 T inh | E coli WT exp
CCOC(=O)c1ccc(N2Cc3ccccc3C2=N)cc1 | i | i | i | i
COc1cccc(-c2csc(N3CCN(C(=O)Nc4ccc(F)cc4)CC3)n2)c1 | nt | nt | -6.5 | nt
CCOC(=O)C(NC(=O)NCc1ccc(OC)cc1)(OCC)C(F)(F)F (centres undefined) | i | i | nt | nt
COc1cccc(-c2nc(CS(=O)(=O)CC(=O)NC3CCCc4ccccc43)c(C)o2)c1 (centres undefined) | i | i | -6.8 | i
CCC(=O)Nc1cccc(C2=NOC3(C2)C[C@H](C(N)=O)N(C(=O)CC#N)C3)c1 (some centres undefined) | nt | nt | i | nt
Cc1ccc(C(=O)CC2(O)C(=O)N(CN3CCOCC3)c3ccccc32)cc1 (centres undefined) | i | i | i | i
CCC(C)(C)n1nnnc1C(c1ccc2ncccc2c1)N1CCN(Cc2ccc3c(c2)OCO3)CC1 (centres undefined) | i | i | i | i
Cc1cccc(N(C)C(=O)c2cc3cc4ccc(C)cc4nc3o2)c1 | i | i | -5.1 | i
CCSc1nnc(NC(=O)COc2ccc3ccccc3c2)s1 | nt | nt | i | i
Cc1ccc(S(=O)(=O)NCC(=O)OC(C)C(=O)Nc2ncc(Cl)cc2Cl)cc1 (centres undefined) | nt | nt | i | i
Cc1nn(C)c(C)c1/C=C1/SC(=S)NC1=O | i | i | nt | i
CC(C)NC(=O)c1cccc(Cn2cc(Cl)cn2)c1 | i | i | i | i
Cc1ccc(C(=O)OCc2ccc3c(c2)OCO3)cc1S(=O)(=O)N1CCCCC1 | i | i | -4.1 | i
Cc1csc(NC(=O)C(Cc2ccccc2)n2cccc2)n1 (centres undefined) | i | i | -4.9 | i
CCOC(=O)CN(C)C(=O)C1CCCN1C(=O)OC(C)(C)C (centres undefined) | nt | nt | i | nt
N#Cc1ccc(C(c2nnnn2C2CCCC2)N2CCC(Cc3ccccc3)CC2)cc1 (centres undefined) | i | i | -6.2 | i
CCN(CCCNC(=O)CCn1c(=O)[nH]c2ccccc2c1=O)c1ccccc1 | i | i | i | i
CCN(CCCNC(=O)CCc1nc(-c2ccc(C)cc2)no1)c1cccc(C)c1 | i | i | -8.1 | i
C=CCn1c(SC(C)C(=O)NCCC2=CCCCC2)nc2ccccc2c1=O (centres undefined) | i | i | -6.1 | i
Cc1ccc(NC(=O)Cc2nc(CSc3nnc(-c4ccc5c(c4)OCO5)o3)cs2)cc1 | i | i | -5.36 | i
CS(=O)(=O)NN1C(=O)c2ccccc2NC1c1c[nH]c2ccccc12 (centres undefined) | i | i | nt | nt
Cc1cc(C)nc(SCc2nnc(SCC(=O)Nc3ccc(C)c(C)c3)n2Cc2ccco2)n1 | i | i | -8 | i
COc1ccc(Cl)cc1N(CC(=O)Nc1cccc(SC)c1)S(C)(=O)=O | i | i | i | i
COc1ccc(OC)c(N(CC(N)=O)S(=O)(=O)c2ccc(OC)c(OC)c2)c1 | i | i | i | i
O=C1CN(C(=O)COC(=O)c2ccccc2NCc2ccco2)c2ccccc2N1 | i | i | -3.8 | i
SMILES | CD11b adhes inh | CD11b adhes enh | Cav3 T inh | E coli WT exp
CCOc1ccc(-c2nc(CSCC(=O)NC3CCCc4ccccc43)c(C)o2)cc1 (centres undefined) | i | i | -6.3 | i
CCOC(=O)c1cc(C#N)c(Oc2ccccc2OC)nc1-c1ccccc1 | nt | nt | i | i
CC1=C(OC(=O)c2ccccc2)C(C)(C)C(c2ccc(Br)cc2)OC1=O (centres undefined) | i | i | -7.1 | i
Cc1ccc(C(=O)CSc2nnc(CNc3nc(-c4ccccc4)cs3)n2C)cc1 | i | i | -4.6 | i
O=C(CSc1nnc(Cn2nnc3ccccc32)o1)Nc1ccc(Cl)cc1 | nt | nt | i | nt
Cc1cc(C)c(NC(=O)C(C)c2cccc(C(=O)c3ccccc3)c2)c(C)c1 (centres undefined) | nt | nt | -5.51 | i
COc1cccc(-c2cc(C(=O)NCCCn3ccnc3)no2)c1 | i | i | i | i
COc1cccc(C2C(C(=O)c3cccs3)=C(O)C(=O)N2CCCn2ccnc2)c1OC (centres undefined) | i | i | nt | nt
O=C(OCC(=O)N1CCc2ccccc2C1)c1cccc([N+](=O)[O-])c1 | i | i | nt | nt
COc1ccc(CCNC(=O)C(=O)NCc2ccc(C(C)C)cc2)cc1OC | i | i | -7.27 | i
CC(C)c1ccc(NC(=O)C(c2ccc3c(c2)OCO3)N2CCN(C(=O)c3ccco3)CC2)cc1 (centres undefined) | i | i | -5.2 | i
Cc1cc(N2CCC(C(N)=O)CC2)nc(-c2ccccc2)n1 | i | i | i | i
Cc1cc(C)cc(-n2nnc(C(=O)NCc3ccc4c(c3)OCO4)c2N)c1 | nt | nt | -5.45 | i
O=C(Nc1nnc(SCc2cccc3ccccc23)s1)C1COc2ccccc2O1 (centres undefined) | i | i | nt | nt
CCN=C(N/N=C/c1ccc([N+](=O)[O-])cc1)SC | nt | nt | i | i
CCOC(=O)c1c(NC(=O)OC)sc2c1CCC2 | i | i | i | i
Cc1cc(C(=O)NCCCN2CCN(c3cc(Cl)ccc3C)CC2)n(-c2ccccc2)n1 | i | i | -4.7 | i
O=C(CCn1c(=S)[nH]c2ccccc2c1=O)NCC1CCCO1 (centres undefined) | i | i | -4.5 | i
Cc1cc(C)c2c(N)c3ccccc3nc2n1 | i | i | i | 52
CCOc1ccc(S(=O)(=O)Nc2ccccc2C(=O)NCc2ccco2)cc1 | i | i | i | i
Cc1cccc(N2CCN(C(=O)C3CCN(S(=O)(=O)c4cccc5cccnc45)CC3)CC2C)c1 (centres undefined) | i | i | nt | i
COCCn1c(SCc2ccc(C(=O)OC)o2)nc2cc(Cl)ccc2c1=O | i | i | -3.95 | i
CCCCc1cc(=O)oc2cc(OCC(=O)N(CC)CC)c(Cl)cc12 | i | i | -3.1 | i
O=C(O)C1CC=CCC1C(=O)Nc1ccc2c(c1)OCCO2 (centres undefined) | nt | nt | i | nt
CCc1ccc2nc3nc(C)cc(C)c3c(N)c2c1 | i | i | i | i
SMILES | CD11b adhes inh | CD11b adhes enh | Cav3 T inh | E coli WT exp
CCN(Cc1ccccc1)C(=O)CCc1nc(-c2ccc(C)cc2)no1 | i | i | -7.5 | i
CCCn1c(N)c(C(=O)CSc2nnc(Cc3ccccc3)o2)c(=O)n(C)c1=O | nt | nt | -7.8 | i
Nc1ccc(C(=O)Nc2ccco2)cc1 | nt | nt | i | nt
Cc1ccc(C(=O)N/N=C(/CC(=O)c2cccs2)C(F)(F)F)cc1 | 98 | i | nt | nt
CCCCSc1nc(SCC(=O)NCc2ccco2)c2c3c(sc2n1)COC(C)(CC)C3 (centres undefined) | i | i | -5.5 | i
CC(C)(C)CC(C)(C)NCC(O)COc1c(F)cc(Br)cc1F (centres undefined) | i | i | -5.7 | i
C/C(=N\NC(=O)c1ccccc1)c1ccc(NC(=O)c2cccs2)cc1 | i | i | nt | nt
COC(=O)Cc1ccc(NC(=S)NN2CCOCC2)cc1 | i | i | nt | nt
Cc1cccc(N2CCN(C(=O)C3CCN(S(=O)(=O)c4cccc5nsnc45)CC3)CC2C)c1 (centres undefined) | i | i | -3.4 | i
N#Cc1nc(Cc2ccccc2)oc1N1CCN(c2ccccc2)CC1 | i | i | -4.79 | i
COc1ccc(C(=O)NCCCc2nc3ccccc3n2Cc2cc(C)ccc2C)cc1OC | nt | nt | i | nt
